40 compounds from PubChem BioAssay (NCI) can be followed below.

“And” between values parts separate entries of the source, which are not always exact repeats. Identical values can stand only once. About 83,000 compounds went through this panel and 20% of them were active in at least one assay; those are over-represented in the sample as a whole.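 For each line, cells grew in 96-well plates with the test compound present at a single concentration for 48 hours.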 Values without a mark were called inactive. The source made the active and inactive calls. Rule for the calls: active = growth percent below 10; inactive = the rest.

The test deals with MDA-MB-468 breast. Description: NCI-60 one-dose screen, 48 h (100 = growth as untreated, 0 = no growth, -100 = all killed). Particulars: 10 µM unless noted.
On to `O=C1/C(=C/c2ccc([N+](=O)[O-])s2)Oc2ccc(Br)cc21`, for which the growth is -40.2% (active).

Regarding `Nc1nc(N)c2cc(Sc3ccc4ccccc4c3)ccc2n1`, the growth is 10.2%. The same measure for `Cc1ccc(C2=NNC(c3sc(Cl)nc3Cl)C2)cc1` (stereo not given): 93.5%; for `COc1cc(C2CC(=O)Nc3c2c(C)nn3-c2nc3ccccc3[nH]2)cc(OC)c1O` (stereo not given): 18.5%; for `CCCN1C(=O)/C(=c2\sc3n(c2=O)C2C(NN=3)N(CC)C(=O)N2CC)c2ccccc21` (stereo not given): 4.78% (active).

In the case of `Oc1ccc(Cl)cc1Cc1cc(Cl)ccc1O`, the growth is 19.2%. The same measure for `O=C(N/N=C\c1ccc(Cl)cc1)c1ccc2nc(-c3ccc(Br)cc3)[nH]c2c1`: -34.9% (active). The same measure for `CCOC(=O)/C=C/c1c(C)[nH]c(=O)[nH]c1=O`: 72.8%.

`C=C(C)COc1ccc(C(C)(C)C)cc1`: the growth is 91.2%. The same measure for `Cc1ccc2nc(-c3ccc(N=Cc4ccccc4O)cc3)sc2c1`: 86.4%. The same measure for `Nc1ccc(Cl)cn1`: 102%; for `CC1OC(Oc2c(-c3ccc(O)c(O)c3)oc3cc(O)cc(O)c3c2=O)C(O)C(O)C1O` (stereo not given): 102%.

As for `CC(=O)Nc1ccc(C(=O)CCl)cc1`, the growth was 8.65% (active). The same measure for `CCN(CC)CCCC(C)Nc1cnc(C(=O)Nc2ccc(Cl)c3cccnc23)cn1` (stereo not given): -28% (active); for `CCC(C)C1CCC(O)CC1` (stereo not given): 101%; for `C/C(=N/Nc1nc(N/N=C(/C)c2ccc([N+](=O)[O-])cc2)nc(N2CCOCC2)n1)c1ccc([N+](=O)[O-])cc1`: 79.7%.

Take `CN1CC(c2ccc(Br)cc2)C(C(=O)c2ccc(Br)cc2)C12C(=O)Nc1ccccc12` (stereo not given): the growth is 81.4%.

Take `O=C(CSc1nc2ccccc2c(=O)n1-c1ccccc1)Nc1ccc(C(=O)/C=C/c2ccc(Cl)cc2)cc1`: the growth was 121%. The same measure for `COc1ccc(C2CC(c3ccccc3)=NN2c2nc(C)c(C(C)=O)s2)cc1` (stereo not given): 100%.

`Nc1nc(N)c2c(n1)NC(c1cccc(Nc3ccnc4cc(C(F)(F)F)ccc34)c1)CC(c1ccc(Br)cc1)=N2` (stereo not given): the growth is 41.9%. The same measure for `NC(=O)c1noc(C(=O)c2ccccc2)c1N`: 95.5%. The same measure for `Cn1cc(-c2nn3cc(-c4cccs4)nc3s2)c2cc(F)ccc21`: 44.4%; for `O=c1c2cc(F)ccc2sc2c(Nc3ccncc3)nc3ccccc3c12`: 27.8%; for `O=C(O)C(CCc1ccccc1)NCc1ccccc1` (stereo not given): 108%. The same measure for `CCO/C=N/NC(=O)c1ccncc1`: 107%; for `O=C(Nc1ccc(Cl)c(Cl)c1)NC(CO)(CO)CO`: 95.9%; for `Cc1nnc(NC/C=C/c2ccccc2)s1`: 106% and 92%. `NC(Cc1ccccc1)C(=O)NC(Cc1ccccc1)C(=O)O` (stereo not given): the growth is 102% and 92.8%. With `CCN(CC)CCNc1ccc(C)c2sc3ccccc3c(=O)c12` (tested in a mixture with another compound), the growth is 11.8% and 16.9%.

On to `Cn1cnc2c(N3CCN(C(=O)OCc4ccc5c(Cl)cc(Cl)c(O)c5n4)CC3)nc(Cl)nc21`, for which the growth is 72.5%. The same measure for `Cc1oc2nc[nH]c(=O)c2c1C(=O)/C=C/c1ccc(Cl)cc1`: 10.6%; for `C=C1C(=O)O[C@H]2[C@H]1CC/C(COC(=O)c1ccc3ccccc3c1)=C\CC[C@@]1(C)O[C@@H]21`: -57.9% (active); for `Nc1ccccc1NC(=O)CCCCCCC(=O)Nc1ccc2c(c1)/C(=C/c1ccc[nH]1)C(=O)N2`: 32.9%. `N=c1nc(N)ncn1-c1ccccc1`: the growth is 113%. The same measure for `O=C(/C=C1\C=CN(CCCCF)c2ccccc21)n1ccc2ccccc21`: 91.2%; for `COc1ccc(/C=C/C(=O)c2ccc(NC(=O)CSc3nnc(-c4ccc(OC)c(OC)c4)n3-c3ccccc3)cc2)cc1`: 60.2%. With `C=CCn1c(SCC(=O)Nc2ccc(C(=O)/C=C/c3ccc(Br)cc3)cc2)nnc1-c1c[nH]c2ccccc12`, the growth was 85.8%. For `O=S(=O)(NCCCNc1cc(-c2cn(-c3ccccc3)nc2-c2cccc(O)c2)ccn1)c1ccc(Cl)cc1`, the growth is -15.9% (active). With `O=C(/C=C/c1cc([N+](=O)[O-])ccc1Cl)c1ccccc1`, the growth is 57.6%.

As to `COc1cc(CNC(=O)C2CSC3(C)c4ccccc4C(=O)N23)cc(OC)c1OC` (stereo not given), the growth was 89.6%.
